# From ChEMBL document CHEMBL1961873, “Compounds: GSK PKIS; Assays: Nanosyn kinase panel” (2012)
# How the values were obtained:
# [1] = target: Sphingosine kinase 1 (Homo sapiens) (UniProt Q9NYA1); details: at 1 µM;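 further: mean SPHK1 inhibition value reported from the GSK PKIS kinase panel screen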
# [2] = target: T1, Sphingosine kinase 2 (Homo sapiens) (UniProt Q9NRA0); details: at 0.1 µM
# T1 sequence (whole entry): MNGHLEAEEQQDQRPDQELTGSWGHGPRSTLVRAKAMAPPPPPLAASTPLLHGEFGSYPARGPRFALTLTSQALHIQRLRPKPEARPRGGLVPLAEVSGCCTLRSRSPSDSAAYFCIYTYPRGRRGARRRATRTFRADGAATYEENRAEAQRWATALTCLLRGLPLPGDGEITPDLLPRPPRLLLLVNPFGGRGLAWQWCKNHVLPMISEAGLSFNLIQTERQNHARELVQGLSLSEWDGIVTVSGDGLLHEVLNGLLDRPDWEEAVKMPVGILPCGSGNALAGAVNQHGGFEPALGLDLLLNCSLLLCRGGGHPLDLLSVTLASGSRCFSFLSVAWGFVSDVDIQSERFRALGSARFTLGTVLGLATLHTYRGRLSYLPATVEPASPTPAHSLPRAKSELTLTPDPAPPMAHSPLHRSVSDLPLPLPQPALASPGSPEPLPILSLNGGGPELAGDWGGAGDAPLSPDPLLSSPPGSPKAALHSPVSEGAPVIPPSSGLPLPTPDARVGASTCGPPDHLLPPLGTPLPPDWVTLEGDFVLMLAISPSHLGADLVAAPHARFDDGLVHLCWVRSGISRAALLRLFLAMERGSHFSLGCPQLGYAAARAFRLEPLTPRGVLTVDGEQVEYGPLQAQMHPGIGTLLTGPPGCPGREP
# [3] = target: T1, Sphingosine kinase 2 (Homo sapiens); details: at 1 µM
# [4] = target: Casein kinase II subunit alpha (Homo sapiens) (UniProt P68400); details: at 0.1 µM
# [5] = target: Casein kinase II subunit alpha (Homo sapiens) (UniProt P68400); details: at 1 µM
# [6] = target: T2, Inhibitor of nuclear factor kappa-B kinase subunit alpha (Homo sapiens) (UniProt O15111); details: at 0.1 µM
# T2 sequence (whole entry): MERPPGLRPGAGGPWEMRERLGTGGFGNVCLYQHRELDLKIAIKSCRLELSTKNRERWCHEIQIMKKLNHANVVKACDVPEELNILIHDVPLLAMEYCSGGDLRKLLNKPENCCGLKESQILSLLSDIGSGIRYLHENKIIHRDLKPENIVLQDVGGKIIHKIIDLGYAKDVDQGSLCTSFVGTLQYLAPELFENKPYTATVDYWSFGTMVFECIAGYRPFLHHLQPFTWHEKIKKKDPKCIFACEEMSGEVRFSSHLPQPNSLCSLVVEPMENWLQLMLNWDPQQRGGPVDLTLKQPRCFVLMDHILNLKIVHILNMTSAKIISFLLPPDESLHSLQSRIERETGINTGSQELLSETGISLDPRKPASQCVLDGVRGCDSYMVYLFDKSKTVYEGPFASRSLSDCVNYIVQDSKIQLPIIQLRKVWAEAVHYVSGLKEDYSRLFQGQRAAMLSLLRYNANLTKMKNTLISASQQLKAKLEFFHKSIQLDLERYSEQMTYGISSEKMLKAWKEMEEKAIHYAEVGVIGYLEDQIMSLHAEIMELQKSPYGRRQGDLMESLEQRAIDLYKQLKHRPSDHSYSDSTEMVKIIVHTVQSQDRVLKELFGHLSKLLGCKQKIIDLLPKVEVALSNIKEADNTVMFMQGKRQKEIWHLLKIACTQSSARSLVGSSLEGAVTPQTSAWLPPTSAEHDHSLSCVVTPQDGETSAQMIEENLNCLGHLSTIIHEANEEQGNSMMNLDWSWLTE
# [7] = target: T2, Inhibitor of nuclear factor kappa-B kinase subunit alpha (Homo sapiens); details: at 1 µM
# [8] = target: T3, Inhibitor of nuclear factor kappa-B kinase subunit beta (Homo sapiens) (UniProt O14920); details: at 0.1 µM
# T3 sequence (whole entry): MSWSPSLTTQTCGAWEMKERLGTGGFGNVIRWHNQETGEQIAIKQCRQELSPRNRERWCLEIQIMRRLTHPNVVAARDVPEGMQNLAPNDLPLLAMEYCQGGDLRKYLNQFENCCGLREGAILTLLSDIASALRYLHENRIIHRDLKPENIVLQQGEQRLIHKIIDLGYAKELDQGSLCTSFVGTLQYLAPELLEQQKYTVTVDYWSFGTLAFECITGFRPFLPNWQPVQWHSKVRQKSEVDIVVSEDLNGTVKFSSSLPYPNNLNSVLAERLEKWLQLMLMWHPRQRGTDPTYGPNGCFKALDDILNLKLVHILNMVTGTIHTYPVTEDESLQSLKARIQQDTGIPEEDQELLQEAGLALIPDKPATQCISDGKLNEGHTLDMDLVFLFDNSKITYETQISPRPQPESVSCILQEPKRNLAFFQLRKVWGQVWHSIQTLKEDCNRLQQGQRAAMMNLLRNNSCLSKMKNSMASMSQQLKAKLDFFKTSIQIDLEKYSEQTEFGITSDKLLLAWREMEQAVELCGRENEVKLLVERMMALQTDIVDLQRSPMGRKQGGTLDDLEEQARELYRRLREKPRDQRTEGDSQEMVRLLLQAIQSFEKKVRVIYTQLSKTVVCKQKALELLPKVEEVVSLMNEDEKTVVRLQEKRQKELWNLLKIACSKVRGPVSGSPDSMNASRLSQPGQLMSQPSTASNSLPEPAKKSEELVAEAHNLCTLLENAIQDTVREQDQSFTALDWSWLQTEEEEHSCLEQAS
# [9] = target: T3, Inhibitor of nuclear factor kappa-B kinase subunit beta (Homo sapiens); details: at 1 µM
# [10] = target: T4, Inhibitor of nuclear factor kappa-B kinase subunit epsilon (Homo sapiens) (UniProt Q14164); details: at 0.1 µM
# T4 sequence (whole entry): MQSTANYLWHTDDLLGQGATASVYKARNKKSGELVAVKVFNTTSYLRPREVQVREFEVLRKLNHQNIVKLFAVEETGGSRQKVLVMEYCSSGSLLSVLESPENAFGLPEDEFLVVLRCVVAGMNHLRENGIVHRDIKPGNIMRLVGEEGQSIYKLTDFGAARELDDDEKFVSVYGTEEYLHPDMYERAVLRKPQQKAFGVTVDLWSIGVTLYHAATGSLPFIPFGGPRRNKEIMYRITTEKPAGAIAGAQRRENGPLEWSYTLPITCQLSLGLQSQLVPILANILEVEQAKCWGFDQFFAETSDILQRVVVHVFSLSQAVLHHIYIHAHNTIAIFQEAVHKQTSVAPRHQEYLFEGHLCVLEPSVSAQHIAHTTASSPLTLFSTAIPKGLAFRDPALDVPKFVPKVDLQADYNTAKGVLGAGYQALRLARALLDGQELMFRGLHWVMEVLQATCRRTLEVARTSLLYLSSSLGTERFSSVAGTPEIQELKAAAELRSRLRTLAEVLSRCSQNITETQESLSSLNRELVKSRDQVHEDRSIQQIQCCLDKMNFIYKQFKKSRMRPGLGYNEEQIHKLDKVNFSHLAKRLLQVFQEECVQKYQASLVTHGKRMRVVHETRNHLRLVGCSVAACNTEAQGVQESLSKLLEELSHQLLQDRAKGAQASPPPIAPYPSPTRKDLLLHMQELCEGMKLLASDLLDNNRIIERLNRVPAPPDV
# [11] = target: T4, Inhibitor of nuclear factor kappa-B kinase subunit epsilon (Homo sapiens); details: at 1 µM
# [12] = target: T5, Serine/threonine-protein kinase Nek1 (Homo sapiens) (UniProt Q96PY6); details: at 0.1 µM
# T5 sequence (whole entry): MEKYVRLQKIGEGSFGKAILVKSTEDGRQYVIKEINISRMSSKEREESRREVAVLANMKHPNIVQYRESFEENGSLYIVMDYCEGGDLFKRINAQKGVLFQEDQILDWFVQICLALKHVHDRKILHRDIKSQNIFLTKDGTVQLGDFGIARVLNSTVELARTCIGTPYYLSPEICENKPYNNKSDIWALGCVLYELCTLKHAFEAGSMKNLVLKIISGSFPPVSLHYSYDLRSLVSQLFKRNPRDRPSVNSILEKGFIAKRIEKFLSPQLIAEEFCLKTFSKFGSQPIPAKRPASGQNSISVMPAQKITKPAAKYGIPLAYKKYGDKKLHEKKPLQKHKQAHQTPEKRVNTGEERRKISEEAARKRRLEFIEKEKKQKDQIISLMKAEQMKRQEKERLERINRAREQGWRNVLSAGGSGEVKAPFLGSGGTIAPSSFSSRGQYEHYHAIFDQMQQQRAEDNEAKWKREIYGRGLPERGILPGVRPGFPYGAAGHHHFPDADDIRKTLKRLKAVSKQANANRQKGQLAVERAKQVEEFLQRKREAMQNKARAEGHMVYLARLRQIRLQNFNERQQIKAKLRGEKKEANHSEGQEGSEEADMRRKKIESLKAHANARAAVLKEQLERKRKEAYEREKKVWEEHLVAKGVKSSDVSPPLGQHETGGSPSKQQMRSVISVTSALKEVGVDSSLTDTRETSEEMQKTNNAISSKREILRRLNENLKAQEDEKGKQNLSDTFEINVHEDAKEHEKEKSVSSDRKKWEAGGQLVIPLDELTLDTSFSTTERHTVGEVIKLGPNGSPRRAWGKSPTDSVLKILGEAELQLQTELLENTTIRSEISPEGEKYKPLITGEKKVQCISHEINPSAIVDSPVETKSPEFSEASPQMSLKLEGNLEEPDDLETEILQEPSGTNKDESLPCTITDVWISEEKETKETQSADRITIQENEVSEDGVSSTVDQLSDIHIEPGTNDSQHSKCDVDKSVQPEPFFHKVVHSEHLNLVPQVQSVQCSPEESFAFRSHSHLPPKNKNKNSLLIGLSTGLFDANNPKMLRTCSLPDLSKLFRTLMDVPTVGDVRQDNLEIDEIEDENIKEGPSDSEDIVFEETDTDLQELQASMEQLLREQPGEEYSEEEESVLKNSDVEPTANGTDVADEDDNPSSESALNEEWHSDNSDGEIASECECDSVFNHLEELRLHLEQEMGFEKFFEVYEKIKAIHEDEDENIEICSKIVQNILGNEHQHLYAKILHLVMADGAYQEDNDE
# [13] = target: T5, Serine/threonine-protein kinase Nek1 (Homo sapiens); details: at 1 µM
# [14] = target: T6, Serine/threonine-protein kinase Nek2 (Homo sapiens) (UniProt P51955); details: at 0.1 µM
# T6 sequence (whole entry): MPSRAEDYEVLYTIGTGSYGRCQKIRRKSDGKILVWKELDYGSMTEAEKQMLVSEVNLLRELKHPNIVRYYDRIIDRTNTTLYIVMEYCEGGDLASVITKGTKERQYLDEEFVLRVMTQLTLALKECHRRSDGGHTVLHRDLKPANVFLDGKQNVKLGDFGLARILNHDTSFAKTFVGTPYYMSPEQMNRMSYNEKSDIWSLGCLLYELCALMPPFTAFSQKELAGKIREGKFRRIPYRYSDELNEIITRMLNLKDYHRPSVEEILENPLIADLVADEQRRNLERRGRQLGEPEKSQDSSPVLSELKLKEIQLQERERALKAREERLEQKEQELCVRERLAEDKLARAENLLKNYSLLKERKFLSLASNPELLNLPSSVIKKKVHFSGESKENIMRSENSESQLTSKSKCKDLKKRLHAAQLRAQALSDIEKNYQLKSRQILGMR
# [15] = target: T6, Serine/threonine-protein kinase Nek2 (Homo sapiens); details: at 1 µM
# [16] = target: Serine/threonine-protein kinase Nek6 (Homo sapiens) (UniProt Q9HC98); details: at 0.1 µM
# [17] = target: Serine/threonine-protein kinase Nek6 (Homo sapiens) (UniProt Q9HC98); details: at 1 µM
# [18] = target: Serine/threonine-protein kinase Nek7 (Homo sapiens) (UniProt Q8TDX7); details: at 0.1 µM
# [19] = target: Serine/threonine-protein kinase Nek7 (Homo sapiens) (UniProt Q8TDX7); details: at 1 µM
# [20] = target: T7, Serine/threonine-protein kinase Nek9 (Homo sapiens) (UniProt Q8TD19); details: at 0.1 µM;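 further: reported value is the mean percent inhibition of NEK9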
# T7 sequence (whole entry): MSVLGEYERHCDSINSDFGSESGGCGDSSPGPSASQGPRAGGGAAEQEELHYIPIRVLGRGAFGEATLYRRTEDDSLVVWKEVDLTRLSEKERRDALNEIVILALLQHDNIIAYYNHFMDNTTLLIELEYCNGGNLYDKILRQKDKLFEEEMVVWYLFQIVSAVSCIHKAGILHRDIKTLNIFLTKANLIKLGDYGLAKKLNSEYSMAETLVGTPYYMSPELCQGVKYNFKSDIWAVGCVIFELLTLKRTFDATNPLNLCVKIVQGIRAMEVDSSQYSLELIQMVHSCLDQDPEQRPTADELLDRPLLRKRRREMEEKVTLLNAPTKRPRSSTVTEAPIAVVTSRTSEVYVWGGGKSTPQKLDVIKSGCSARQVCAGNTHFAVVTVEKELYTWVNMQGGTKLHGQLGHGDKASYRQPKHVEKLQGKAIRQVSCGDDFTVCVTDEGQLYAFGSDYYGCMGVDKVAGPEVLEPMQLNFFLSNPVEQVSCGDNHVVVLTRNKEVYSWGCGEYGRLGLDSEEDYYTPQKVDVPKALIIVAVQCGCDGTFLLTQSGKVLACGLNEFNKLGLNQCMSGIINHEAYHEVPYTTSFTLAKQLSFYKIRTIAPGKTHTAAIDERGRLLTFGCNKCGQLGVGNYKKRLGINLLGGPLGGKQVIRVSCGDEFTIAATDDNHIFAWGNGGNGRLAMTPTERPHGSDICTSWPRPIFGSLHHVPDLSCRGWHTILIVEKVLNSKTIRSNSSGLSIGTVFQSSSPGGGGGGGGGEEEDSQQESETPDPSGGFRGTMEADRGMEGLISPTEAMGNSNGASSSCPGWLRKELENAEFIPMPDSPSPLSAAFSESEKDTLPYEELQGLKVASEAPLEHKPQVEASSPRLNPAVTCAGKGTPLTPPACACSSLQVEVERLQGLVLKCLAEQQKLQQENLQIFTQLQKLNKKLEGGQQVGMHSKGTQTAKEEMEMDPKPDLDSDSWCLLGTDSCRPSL
# Chain of Serine/threonine-protein kinase Nek6 (Homo sapiens) (Q9HC98 whole entry): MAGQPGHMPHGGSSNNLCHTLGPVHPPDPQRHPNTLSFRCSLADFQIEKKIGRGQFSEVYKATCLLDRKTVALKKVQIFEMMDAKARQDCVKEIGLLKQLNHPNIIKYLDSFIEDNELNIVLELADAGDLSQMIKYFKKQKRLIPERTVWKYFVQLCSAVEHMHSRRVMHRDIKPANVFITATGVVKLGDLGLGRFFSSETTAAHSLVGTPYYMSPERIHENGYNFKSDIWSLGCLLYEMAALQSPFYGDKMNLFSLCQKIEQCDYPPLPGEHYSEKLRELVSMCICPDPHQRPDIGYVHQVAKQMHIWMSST
# Chain of Serine/threonine-protein kinase Nek7 (Homo sapiens) (Q8TDX7 whole entry, looked up): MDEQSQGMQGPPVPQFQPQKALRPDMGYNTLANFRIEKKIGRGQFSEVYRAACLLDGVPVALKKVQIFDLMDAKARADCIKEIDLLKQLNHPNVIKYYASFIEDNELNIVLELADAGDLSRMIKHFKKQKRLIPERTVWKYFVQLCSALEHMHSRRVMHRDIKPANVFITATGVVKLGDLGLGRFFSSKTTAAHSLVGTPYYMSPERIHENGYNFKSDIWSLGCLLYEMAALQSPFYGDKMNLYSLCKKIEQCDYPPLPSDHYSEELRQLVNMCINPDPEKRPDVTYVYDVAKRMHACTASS
# Chain of Casein kinase II subunit alpha (Homo sapiens) (P68400 whole entry, looked up): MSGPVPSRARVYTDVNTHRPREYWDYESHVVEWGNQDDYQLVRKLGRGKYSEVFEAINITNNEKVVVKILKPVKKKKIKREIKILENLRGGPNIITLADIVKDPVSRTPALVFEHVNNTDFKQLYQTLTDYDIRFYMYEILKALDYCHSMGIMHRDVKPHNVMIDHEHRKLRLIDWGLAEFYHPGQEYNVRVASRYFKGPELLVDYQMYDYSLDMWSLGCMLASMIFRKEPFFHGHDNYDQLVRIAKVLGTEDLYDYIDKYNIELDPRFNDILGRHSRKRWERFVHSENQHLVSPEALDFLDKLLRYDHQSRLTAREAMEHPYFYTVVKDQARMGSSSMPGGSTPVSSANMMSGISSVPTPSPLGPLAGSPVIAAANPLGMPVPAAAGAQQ
# Chain of Sphingosine kinase 1 (Homo sapiens) (Q9NYA1 whole entry): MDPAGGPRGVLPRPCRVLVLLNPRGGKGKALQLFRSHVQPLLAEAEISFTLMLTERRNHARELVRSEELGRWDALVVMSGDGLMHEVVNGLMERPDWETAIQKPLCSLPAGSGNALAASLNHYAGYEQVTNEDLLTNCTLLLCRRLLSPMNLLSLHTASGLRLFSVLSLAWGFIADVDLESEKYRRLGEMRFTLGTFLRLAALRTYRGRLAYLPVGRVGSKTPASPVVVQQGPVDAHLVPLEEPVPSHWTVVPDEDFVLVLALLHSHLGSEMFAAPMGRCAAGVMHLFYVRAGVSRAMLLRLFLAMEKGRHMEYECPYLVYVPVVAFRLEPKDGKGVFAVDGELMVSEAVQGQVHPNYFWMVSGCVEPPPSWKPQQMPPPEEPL
smiles,measurement,setting,value
CS(=O)(=O)Nc1cccc(-c2ccc3c(NC(=O)C4CC4)n[nH]c3c2)c1,inhibition,[1],-0.74%
same,inhibition,[2],1%
same,inhibition,[3],0.16%
same,inhibition,[4],-2.9%
same,inhibition,[5],-3.51%
same,inhibition,[6],-2.77%
same,inhibition,[7],-6.36%
same,inhibition,[8],8.91%
same,inhibition,[9],3.62%
same,inhibition,[10],2.67%
same,inhibition,[11],2.59%
same,inhibition,[12],0.75%
same,inhibition,[13],1.07%
same,inhibition,[14],1.36%
same,inhibition,[15],0.27%
same,inhibition,[16],1.36%
same,inhibition,[17],-1.38%
same,inhibition,[18],2.34%
same,inhibition,[19],1.08%
same,inhibition,[20],2.01%
